# Compound activity: PubChem, National Center for Advancing Translational Sciences (NCATS)
# Shiga inhibitor: Shiga toxin inhibition; Vero cells, Shiga toxin protein synthesis inhibition reporter; inhibition, % at 38.7 µM; actives 9.2% (n = 290,000); AID 2315; in the data active = inhibition mostly above about 28%, no sharp cut-off; inactive = mostly below about 43%; note: 0% is about no effect
# TbPYK inhibitor: T. brucei pyruvate kinase inhibition; TbPYK enzyme, Kinase-Glo Plus ATP luminescence, 45 min; Potency, µM (series often up to 76.8 µM), inactives show top-dose activity, negative = inhibition, actives largely listed as inhibitors; actives 0.12% (n = 410,000); note: potency is the fitted concentration of half-maximal effect; % is set by controls: 0 for no effect and ±100 for the full control effect; nearly all actives have a fitted effect of over 50% in size
#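 Luminescence from Kinase-Glo Plus, added after a 45-minute room-temperature reaction, served as the end-point read-out. The enzyme and substrate were preincubated with compound before ADP (130 uM final) initiated turnover. Concentration-effect curves came from normalized qHTS data.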
# SARS PLpro yeast: blocks SARS-CoV papain-like protease in a yeast assay. S. cerevisiae expressing SARS-CoV PLpro, growth rescue. AID 485353. actives 0.19% (n = 330,000). Potency, µM (series often up to 32.9 µM), inactives show at the highest dose activity, positive = growth rescue, usual class: activators; calls by dose curve; note: potency is the fitted concentration of half-maximal effect; 0% is about no effect; nearly all actives have a fitted effect of over 55% in size
# LmPK inh: LmPK (Leishmania mexicana) enzyme inhibition. Q27686. purified LmPK, Kinase-Glo ATP luminescence, 1 h. Potency, µM (highest dose often 57.5 µM), for the others: at the highest dose activity change, negative = inhibition, usual class: inhibitors. actives 0.37% (n = 290,000); note: potency is the fitted concentration of half-maximal effect; % is set by controls: 0 for no effect and ±100 for the full control effect
# Target sequence (Q27686 whole entry, looked up): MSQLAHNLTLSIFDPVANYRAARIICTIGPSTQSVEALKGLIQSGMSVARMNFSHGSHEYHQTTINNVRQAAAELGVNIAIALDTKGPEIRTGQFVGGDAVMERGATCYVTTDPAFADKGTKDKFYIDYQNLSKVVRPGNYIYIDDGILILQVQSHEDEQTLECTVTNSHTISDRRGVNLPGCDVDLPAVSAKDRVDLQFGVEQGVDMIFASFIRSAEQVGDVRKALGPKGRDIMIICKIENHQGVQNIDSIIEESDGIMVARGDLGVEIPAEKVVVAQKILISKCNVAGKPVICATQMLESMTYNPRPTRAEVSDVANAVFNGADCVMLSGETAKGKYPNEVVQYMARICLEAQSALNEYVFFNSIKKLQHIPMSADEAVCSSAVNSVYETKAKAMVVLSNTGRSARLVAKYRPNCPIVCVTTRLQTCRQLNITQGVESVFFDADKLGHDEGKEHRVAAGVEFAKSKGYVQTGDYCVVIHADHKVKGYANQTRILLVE
#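 Purified LmPK (0.1 nM) converted ADP (0.1 mM) to ATP with PEP (0.5 mM) in imidazole buffer pH 7.2 with KCl and MgCl2, 1 h at room temperature. ATP was read by Kinase-Glo luminescence; data normalized to uninhibited and no-enzyme controls.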
# Cycloheximide cs: affects cycloheximide protein synthesis inhibition readout, counter-screen; actives 12% (n = 300,000); max response, %; cell reporter, cycloheximide protein synthesis inhibition counterscreen; in the data active = max response mostly above about 13%, no sharp cut-off; inactive = mostly below about 14%; note: read at 38.3 µM for the half of the compounds with a filed dose; 0% is about no effect
# NS1 function inh: inhibitors of influenza NS1 protein function. Potency, µM (doses to about 46.1 µM), for inactives: at the highest dose activity, positive = more growth. actives 0.4% (n = 270,000); calls by dose curve; note: potency is the fitted concentration of half-maximal effect; actives are rising curves; nearly all actives have a fitted effect of over 50% in size
#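 Growth recovery, yeast-based: influenza A NS1 expressed in S. cerevisiae causes slow growth, and suppressors are detected by OD600. The parent strain without NS1 is used as positive control.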
# Active calls of the source: *; ? = inconclusive; nt = no result shown; + = active, no number; [ ] = another dose, or the depositor's remark. This is one part of a sample in which hits are shown more often than they occur. Unless noted, calls come from the whole dose curve; as a rule, active = well fitted curve in the direction sought with a large enough effect; inconclusive = small, poorly fitted or top-dose-only effect, or another doubt; inactive = no such curve, though single readings can be large; an effect the other way counts as inactive or inconclusive.
SMILES,Shiga inhibitor,TbPYK inhibitor,SARS PLpro yeast,LmPK inh,Cycloheximide cs,NS1 function inh
O=C(CCC(=O)c1cccs1)Nc1ccccc1F,37,-1%,1%,0%,16*,-8%
Oc1oc(-c2ccccc2)nc1C=Nc1cccc2ccccc12,26,12%,-15%,1%,20*,-7%
COc1ccc(CNC(=O)c2cc3oc4ccccc4c3n2C)cc1OC,nt,-1%,nt,nt,nt,nt
Fc1cccc(Cl)c1Cc1noc(/C=C/c2ccccc2)n1,148,-3%,-16%,3%,21*,-3%
O=C(NN=C1CCCCCC1)c1ccc(Cl)s1,12,3%,-4%,4%,10,-5%
Cc1cc(OCC(=O)Nc2ccc(-c3nc4cc(Cl)ccc4o3)cc2)cc(C)c1Cl,nt,0%,nt,nt,nt,nt
CC(C)(C)c1cc(C(=O)Nc2ccc(F)cc2)n(Cc2ccc(F)cc2)n1,43*,7%,-13%,2%,26*,-31%
COc1ccc(-c2noc(-c3cccs3)n2)cc1OC,69*,-4%,-1%,-15%,52*,-24%
Clc1ccc(/C=C/c2nc3ccccc3[nH]2)c(Cl)c1,15,4%,-46%,14µM*,-1,-165%
COc1ccc(S(=O)(=O)N/N=C(/C)c2ccco2)cc1,130*,0%,7%,-13%,56*,-6%
C=CCOC(=O)C1=C(C)NC(=O)NC1c1ccc2c(c1)OCO2 (centres undefined),-9,-7%,0%,-7%,-3,22%
Cc1nc2sc(-c3ccccc3)cc2c(=O)n1/N=C/N(C)C,72*,-1%,1%,-19%,37*,-3%
CC(C)(C)C1CCC(=NNC(=O)C2COc3ccccc3O2)CC1 (centres undefined),nt,1%,-12%,nt,nt,nt
COc1cccc(/C=C2\CC(C)Cc3c2nc2ccccc2c3C(=O)O)c1OC (centres undefined),-3,2%,0%,-2%,-2,14%
CCC(CCC(=O)NNC(=O)Cc1ccc([N+](=O)[O-])cc1)C(=O)O (centres undefined),17,-1%,1%,1%,-3,-2%
CNc1cc2c(Nc3cccc(Br)c3)ncnc2cn1,-4,nt,nt,nt,-3,nt
COc1ccc(NC(=O)c2cc(-c3ccccc3Cl)on2)cc1,130*,-1%,4%,2%,44*,-5%
O=C(COc1ccc(F)cc1)N1CCC(c2ccccc2)C1 (centres undefined),58*,-4%,-19%,5%,43*,-8%
Cc1ccc(S(=O)(=O)NC(C)(C)CSc2nncn2C)cc1,-16,0%,7%[6.58 µM],2%,1,6%
COc1ccc(NC(=S)N2CCC3CC2c2c(Cl)cccc23)c(OC)c1 (centres undefined),nt,4%,nt,nt,nt,nt
CN1C(=O)C(Cc2ccc(OCc3ccccc3)cc2)C(=O)N(C)C1=O,67*,-6%,1%,0%,38*,-35%
CC(C)CC(C(=O)NC(C)(C)C)N(Cc1cccs1)C(=O)c1snc(C(N)=O)c1N (centres undefined),47*,2%,1%,8%,49*,nt
NC(c1ccccc1)c1csc(Nc2ccc(C(F)(F)F)cn2)n1 (centres undefined),nt,-7%,nt,nt,nt,nt
Fc1ccc(NC(=S)N2CCCC2)cc1,nt,-9%,nt,nt,nt,nt
C=CCn1c(SCC(=O)Nc2ccc(-c3nc4ccc(C)cc4s3)cc2)nnc1-c1ccccc1,84*,-6%,-6%,-2%,42*,3%
SMILES,Shiga inhibitor,TbPYK inhibitor,SARS PLpro yeast,LmPK inh,Cycloheximide cs,NS1 function inh
CCOc1ccc(NC(=O)c2cccc(OC(=S)N3CCOCC3)c2)cc1,5,3%,1%,1%,11*,3%
Cc1ccn2cc(-c3cccc(NC(=O)C(C)C)c3)nc2c1,35,-16%,-1%,-7%,23*,7%
CC(=Nc1ccccc1N)c1c(O)n(C)c(=O)[nH]c1=O,76*,-2%,-9%,1%,50*,-31%
CC(=O)Nc1ccc2c(c1)ncn2-c1ccc(C)cc1,99*,4%,0%,-17%,42*,-3%
Cc1ccc(NC(=O)Cn2nnc(C(=O)NCCc3ccccc3)c2N)cc1,nt,0%,nt,nt,nt,nt
Fc1ccc(NC(=S)NCc2ccccn2)cc1,46*,-6%,3%,1%,16*,-16%
Cc1ccc(N(Cc2cc3ccc(C)cc3[nH]c2=O)S(C)(=O)=O)c(C)c1,-1,-2%,0%,6%,1,-5%
CC(C)CN(C(=O)CSc1nc2ccccc2[nH]1)C1CCS(=O)(=O)C1 (centres undefined),nt,4%,3%,nt,nt,nt
COc1ccc(Cl)cc1C(Nc1cccnc1)c1ccc2cccnc2c1O (centres undefined),-6,145%,-8%,34%,1,-35%
O=C(NC(=S)Nc1cc(-c2nc3ccccc3[nH]2)ccc1Cl)c1ccc2c(c1)OCO2,78*,-1%,-46%,-10%,70*,23%
COc1ccc(NC(=O)c2sccc2C)cn1,89*,-8%,-2%,-7%,43*,nt
CSCC(C)N1CCC(CCC(=O)NC2CC2)CC1 (centres undefined),-2,-10%,1%,1%,-4,0%
Fc1cccc(F)c1-c1nc(-c2ccncc2)no1,86*,3%,0%,-9%,48*,-3%
CN(C)Cc1cc(C(C)(C)C)ccc1-c1ccc(C(C)(C)C)cc1CN(C)C,nt,nt,nt,nt,nt,-3%
Brc1ccc(-c2nnc(-c3ccccc3)c(N3CCSCC3)n2)cc1,14,-13%,3%,1%,2,-10%
O=C(NNC(=O)c1nc2ccccc2[nH]1)OCc1ccccc1,nt,-5%,1%,nt,nt,nt
COc1cccc(C=Nc2ccc3c(c2)CCC3)c1O,-2,-4%,-2%,-18%,9,7%
CCN(C(=O)Cn1nc(Cc2cccnc2)c2ccccc2c1=O)c1ccccc1F,nt,-4%,nt,nt,nt,nt
Cc1noc(C)c1C(=O)N1CCC2(CC1)CN(c1ccccc1)C2,nt,5%,nt,nt,nt,nt
CCOC(=O)c1sc2nccc(N(C)C)c2c1N=CNOC,-19,-12%,4%,3%,-5,-15%
C/C(=N\Nc1nc(C)cc(-c2ccccc2)n1)c1ccccc1,16,-11%,-6%,-2%,17*,5%
COc1ccc(-c2noc(-c3ccco3)n2)cc1OC,139*,-1%,nt,-23%,43*,-54%
Cc1cccn2c(=O)c3cc(C#N)c(=O)n(-c4nnc(SCc5ccc(Cl)cc5)s4)c3nc12,nt,-2%,nt,nt,nt,nt
c1ccc2c(c1)-c1nc3ccccc3cc1[C@H]2N1CCOCC1,nt,nt,nt,nt,nt,-19%
O=C(NCCn1cc(SCc2ccccc2Cl)c2ccccc21)c1cccs1,nt,4%,nt,nt,nt,nt
COc1ccc(OC)c(S(=O)(=O)Nc2cccc3c(O)cccc23)c1,nt,-7%,nt,nt,nt,nt
CCC1C(=O)n2nc(-c3ccccc3)cc2N=C1C (centres undefined),+,1%,-29%,-12%,40*,-3%
CCC(=O)NCCc1nc2cc(NC(=O)c3ccccc3Cl)ccc2n1C,62*,4%,-5%,2%,32*,2%
